# Article PMC11006913
# Numbering of substitutions follows the chain as printed.
# Key:
# Assay in all cases: PBM; 200 nM protein, PBS
# Details in all cases: dsDNA, one strand shown
# PAX4 [1] = biological target: T1, PAX4 (Homo sapiens, UniProt O43316 9-242, R200K)
# T1 sequence: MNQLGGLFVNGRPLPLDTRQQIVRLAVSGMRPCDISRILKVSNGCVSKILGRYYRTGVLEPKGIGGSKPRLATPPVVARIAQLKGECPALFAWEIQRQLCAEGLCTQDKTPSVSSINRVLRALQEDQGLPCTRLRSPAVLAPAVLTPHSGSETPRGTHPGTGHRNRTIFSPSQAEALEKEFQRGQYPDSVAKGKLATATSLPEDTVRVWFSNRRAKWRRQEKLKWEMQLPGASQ
# PAX4 [2] = biological target: T2, PAX4 (Homo sapiens, UniProt O43316 9-242)
# T2 sequence: T1 sequence with K192R
# PAX4 [3] = biological target: T3, PAX4 (Homo sapiens, UniProt O43316 9-242, R200Q)
# T3 sequence: T1 sequence with K192Q
# PAX4 [4] = biological target: T4, PAX4 (Homo sapiens, UniProt O43316 9-242, F177Y)
# T4 sequence: T1 sequence with F169Y, K192R
# PAX4 [5] = biological target: T5, PAX4 (Homo sapiens, UniProt O43316 9-242, R227W)
# T5 sequence: T1 sequence with K192R, R219W
# PRRX1 = PRRX1 (Homo sapiens, UniProt P54821 80-166, F113S)
# Sequence of PRRX1 (P54821 80-166 F113S): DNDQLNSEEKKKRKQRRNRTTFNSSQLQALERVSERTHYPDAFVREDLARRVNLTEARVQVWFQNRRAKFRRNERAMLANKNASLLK
# PAX4 [6] = biological target: T6, PAX4 (Homo sapiens, UniProt O43316 9-242, F177V)
# T6 sequence: T1 sequence with F169V, K192R
# NKX3-2 [7] = biological target: NKX3-2 (Homo sapiens, UniProt P78367 192-278, P234S)
# Sequence of NKX3-2 (Homo sapiens, UniProt P78367 192-278, P234S) (P78367 192-278 P234S): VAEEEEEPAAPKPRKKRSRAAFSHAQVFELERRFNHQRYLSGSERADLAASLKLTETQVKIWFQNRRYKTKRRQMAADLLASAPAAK
# NKX3-2 [8] = biological target: NKX3-2 (Homo sapiens, UniProt P78367 192-278)
# Sequence of NKX3-2 (Homo sapiens, UniProt P78367 192-278) (P78367 192-278): as the sequence (P78367 192-278 P234S) above, with S43P counted along it
# CRX = CRX (Homo sapiens, UniProt O43186 26-111, R41L)
# Sequence of CRX (O43186 26-111 R41L): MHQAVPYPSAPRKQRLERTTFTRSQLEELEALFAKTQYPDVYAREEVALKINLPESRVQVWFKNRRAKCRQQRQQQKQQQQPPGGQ
Sequence,binding signal (PAX4 [1]),binding signal (PAX4 [2]),binding signal (PAX4 [3]),binding signal (PAX4 [4]),binding signal (PAX4 [5]),binding signal (PRRX1),binding signal (PAX4 [6]),binding signal (NKX3-2 [7]),binding signal (NKX3-2 [8]),binding signal (CRX)
TATTTTAA,"11 upbm affinity estimate (log intensity, higher = more binding, comparable within an allelic series)","11.2 upbm affinity estimate (log intensity, higher = more binding, comparable within an allelic series)","11 upbm affinity estimate (log intensity, higher = more binding, comparable within an allelic series)","10.6 upbm affinity estimate (log intensity, higher = more binding, comparable within an allelic series)","10.6 upbm affinity estimate (log intensity, higher = more binding, comparable within an allelic series)",,,,,
ATTGATTA,,,,,,"11.1 upbm affinity estimate (log intensity, higher = more binding, comparable within an allelic series)",,,,
GGGCGCGA,"9.18 upbm affinity estimate (log intensity, higher = more binding, comparable within an allelic series)","9.18 upbm affinity estimate (log intensity, higher = more binding, comparable within an allelic series)","9.16 upbm affinity estimate (log intensity, higher = more binding, comparable within an allelic series)","9.02 upbm affinity estimate (log intensity, higher = more binding, comparable within an allelic series)","9.14 upbm affinity estimate (log intensity, higher = more binding, comparable within an allelic series)",,"9.01 upbm affinity estimate (log intensity, higher = more binding, comparable within an allelic series)","10.6 upbm affinity estimate (log intensity, higher = more binding, comparable within an allelic series)","10.6 upbm affinity estimate (log intensity, higher = more binding, comparable within an allelic series)",
CCAGCGCC,"9.19 upbm affinity estimate (log intensity, higher = more binding, comparable within an allelic series)","9.3 upbm affinity estimate (log intensity, higher = more binding, comparable within an allelic series)","9.31 upbm affinity estimate (log intensity, higher = more binding, comparable within an allelic series)","9.23 upbm affinity estimate (log intensity, higher = more binding, comparable within an allelic series)","9.33 upbm affinity estimate (log intensity, higher = more binding, comparable within an allelic series)",,"9.31 upbm affinity estimate (log intensity, higher = more binding, comparable within an allelic series)",,,
AGGCCGCC,"9.08 upbm affinity estimate (log intensity, higher = more binding, comparable within an allelic series)","9.11 upbm affinity estimate (log intensity, higher = more binding, comparable within an allelic series)","9.15 upbm affinity estimate (log intensity, higher = more binding, comparable within an allelic series)","9.1 upbm affinity estimate (log intensity, higher = more binding, comparable within an allelic series)","9.22 upbm affinity estimate (log intensity, higher = more binding, comparable within an allelic series)",,"9.15 upbm affinity estimate (log intensity, higher = more binding, comparable within an allelic series)",,,
AGCGCCGC,"9.3 upbm affinity estimate (log intensity, higher = more binding, comparable within an allelic series)","9.34 upbm affinity estimate (log intensity, higher = more binding, comparable within an allelic series)","9.35 upbm affinity estimate (log intensity, higher = more binding, comparable within an allelic series)","9.31 upbm affinity estimate (log intensity, higher = more binding, comparable within an allelic series)","9.31 upbm affinity estimate (log intensity, higher = more binding, comparable within an allelic series)",,"9.22 upbm affinity estimate (log intensity, higher = more binding, comparable within an allelic series)",,,
CGCGCGCC,"9.3 upbm affinity estimate (log intensity, higher = more binding, comparable within an allelic series)","9.28 upbm affinity estimate (log intensity, higher = more binding, comparable within an allelic series)","9.36 upbm affinity estimate (log intensity, higher = more binding, comparable within an allelic series)","9.31 upbm affinity estimate (log intensity, higher = more binding, comparable within an allelic series)","9.28 upbm affinity estimate (log intensity, higher = more binding, comparable within an allelic series)",,"9.21 upbm affinity estimate (log intensity, higher = more binding, comparable within an allelic series)",,,
GCCAGAGC,"9.17 upbm affinity estimate (log intensity, higher = more binding, comparable within an allelic series)","9.13 upbm affinity estimate (log intensity, higher = more binding, comparable within an allelic series)","9.26 upbm affinity estimate (log intensity, higher = more binding, comparable within an allelic series)","9.28 upbm affinity estimate (log intensity, higher = more binding, comparable within an allelic series)","9.34 upbm affinity estimate (log intensity, higher = more binding, comparable within an allelic series)",,"9.3 upbm affinity estimate (log intensity, higher = more binding, comparable within an allelic series)",,,
ATTACCCG,"10.6 upbm affinity estimate (log intensity, higher = more binding, comparable within an allelic series)","11 upbm affinity estimate (log intensity, higher = more binding, comparable within an allelic series)",,"9.92 upbm affinity estimate (log intensity, higher = more binding, comparable within an allelic series)","10.1 upbm affinity estimate (log intensity, higher = more binding, comparable within an allelic series)",,"9.93 upbm affinity estimate (log intensity, higher = more binding, comparable within an allelic series)",,,
GCCGCGCC,"9.1 upbm affinity estimate (log intensity, higher = more binding, comparable within an allelic series)","9.1 upbm affinity estimate (log intensity, higher = more binding, comparable within an allelic series)","9.18 upbm affinity estimate (log intensity, higher = more binding, comparable within an allelic series)","9.11 upbm affinity estimate (log intensity, higher = more binding, comparable within an allelic series)","9.16 upbm affinity estimate (log intensity, higher = more binding, comparable within an allelic series)",,"9.12 upbm affinity estimate (log intensity, higher = more binding, comparable within an allelic series)",,,
AGTGTTAG,"10.5 upbm affinity estimate (log intensity, higher = more binding, comparable within an allelic series)","10.6 upbm affinity estimate (log intensity, higher = more binding, comparable within an allelic series)",,"10 upbm affinity estimate (log intensity, higher = more binding, comparable within an allelic series)","10.1 upbm affinity estimate (log intensity, higher = more binding, comparable within an allelic series)",,"9.92 upbm affinity estimate (log intensity, higher = more binding, comparable within an allelic series)",,,
ACGTATTA,"11.7 upbm affinity estimate (log intensity, higher = more binding, comparable within an allelic series)",,,"11 upbm affinity estimate (log intensity, higher = more binding, comparable within an allelic series)","11.1 upbm affinity estimate (log intensity, higher = more binding, comparable within an allelic series)",,,,,
GGAAAATA,"10.5 upbm affinity estimate (log intensity, higher = more binding, comparable within an allelic series)","10.7 upbm affinity estimate (log intensity, higher = more binding, comparable within an allelic series)",,"10.1 upbm affinity estimate (log intensity, higher = more binding, comparable within an allelic series)",,,"10.1 upbm affinity estimate (log intensity, higher = more binding, comparable within an allelic series)",,,
GGAAGCCC,"9.27 upbm affinity estimate (log intensity, higher = more binding, comparable within an allelic series)","9.25 upbm affinity estimate (log intensity, higher = more binding, comparable within an allelic series)","9.38 upbm affinity estimate (log intensity, higher = more binding, comparable within an allelic series)","9.3 upbm affinity estimate (log intensity, higher = more binding, comparable within an allelic series)","9.35 upbm affinity estimate (log intensity, higher = more binding, comparable within an allelic series)",,"9.32 upbm affinity estimate (log intensity, higher = more binding, comparable within an allelic series)",,,
AAATTAAG,"11.5 upbm affinity estimate (log intensity, higher = more binding, comparable within an allelic series)","12.1 upbm affinity estimate (log intensity, higher = more binding, comparable within an allelic series)","11.8 upbm affinity estimate (log intensity, higher = more binding, comparable within an allelic series)","10.8 upbm affinity estimate (log intensity, higher = more binding, comparable within an allelic series)","10.8 upbm affinity estimate (log intensity, higher = more binding, comparable within an allelic series)",,"10.4 upbm affinity estimate (log intensity, higher = more binding, comparable within an allelic series)",,,
TGTATTAA,"11.7 upbm affinity estimate (log intensity, higher = more binding, comparable within an allelic series)",,,,,,,,,"10.9 upbm affinity estimate (log intensity, higher = more binding, comparable within an allelic series)"
CTGAGCGC,"9.25 upbm affinity estimate (log intensity, higher = more binding, comparable within an allelic series)","9.2 upbm affinity estimate (log intensity, higher = more binding, comparable within an allelic series)","9.31 upbm affinity estimate (log intensity, higher = more binding, comparable within an allelic series)","9.2 upbm affinity estimate (log intensity, higher = more binding, comparable within an allelic series)","9.27 upbm affinity estimate (log intensity, higher = more binding, comparable within an allelic series)",,"9.15 upbm affinity estimate (log intensity, higher = more binding, comparable within an allelic series)",,,
CCGCGACC,"9.37 upbm affinity estimate (log intensity, higher = more binding, comparable within an allelic series)","9.36 upbm affinity estimate (log intensity, higher = more binding, comparable within an allelic series)","9.36 upbm affinity estimate (log intensity, higher = more binding, comparable within an allelic series)","9.23 upbm affinity estimate (log intensity, higher = more binding, comparable within an allelic series)","9.24 upbm affinity estimate (log intensity, higher = more binding, comparable within an allelic series)",,"9.17 upbm affinity estimate (log intensity, higher = more binding, comparable within an allelic series)",,,
CGTATTAG,"11.8 upbm affinity estimate (log intensity, higher = more binding, comparable within an allelic series)","12.3 upbm affinity estimate (log intensity, higher = more binding, comparable within an allelic series)","11.4 upbm affinity estimate (log intensity, higher = more binding, comparable within an allelic series)","11.1 upbm affinity estimate (log intensity, higher = more binding, comparable within an allelic series)","11.1 upbm affinity estimate (log intensity, higher = more binding, comparable within an allelic series)",,"10.6 upbm affinity estimate (log intensity, higher = more binding, comparable within an allelic series)",,,"10.6 upbm affinity estimate (log intensity, higher = more binding, comparable within an allelic series)"
